The source of these data is PubChem BioAssay.

Experiment [1] can be described thus: binders of probe aFSTL3 on microarray, primary screen, stem cell growth factor project, biochemical, small-molecule microarray, fluorescence 635/667 (AID 1064).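 Also: measures binding of the biotinylated anti-FSTL3 antibody to printed compounds.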 Conditions: higher = more signal.
Experiment [2] can be described thus: binders from COS7 lysate, DM2A8 probe, primary screen, torsin A project, cell lysate, small-molecule microarray, fluorescence 635/667 (AID 1065). The settings on record: higher = more signal, COS7 lysate expressing mutant human TOR1A.
The nature of experiment [3]: binders of probe aFGF2 on microarray, primary screen, stem cell growth factor project, biochemical, small-molecule microarray, fluorescence 635/667 (AID 1067).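 Also: measures binding of biotinylated aFGF2 protein to printed compounds on slides; z-score merges feature fluorescence and signal-to-noise across triplicate slides.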 Conditions: higher = more signal.
A short description of experiment [4]: binders of probe aFGF10 on microarray, primary screen, stem cell growth factor project, biochemical, small-molecule microarray, fluorescence 635/667 (AID 1071).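 Also: score merges 667 nm spot intensity and signal to noise from triplicate slides.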 The settings on record: higher = more signal.
For experiment [5], the target named is Neurogenic locus notch homolog protein 2 (Homo sapiens) (UniProt Q04721). As to the kind of experiment: Notch2 binders on small-molecule microarrays, primary screen, biochemical, small-molecule microarray, 635 nm fluorescence, stem cell growth factors (AID 1073). Conditions: Notch2 binding, higher = more signal.
Experiment [6] concerns the target Pro-neuregulin-1, membrane-bound isoform (Homo sapiens) (UniProt Q02297). As to the kind of experiment: NRG1 binders on small-molecule microarrays, primary screen, psychiatric disease protein project, biochemical, small-molecule microarray, fluorescence 635/667 (AID 1075).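 Also: score combines 667 nm spot fluorescence with signal to noise.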 The settings on record: NRG1 binding, 635 nm fluorescence, higher = more signal.
The subject of experiment [7] is Neuregulin-1 EGF-like domain. As to the kind of experiment: binders of neuregulin-1 EGF-like domain, primary screen, biochemical, small-molecule microarray, 635 nm fluorescence (AID 1081).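 Also: binding of the protein to compounds printed on small-molecule microarray slides.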 Conditions: small-molecule microarray binding, higher = more signal.
The nature of experiment [8]: FRG1 promoter luciferase signal modulators, primary screen, FRG1 inhibition for FSHD, cell-based, C2C12 myotubes, firefly/Renilla luciferase, luminescence (AID 1084). The settings on record: higher = more signal, called active from +8 up or from −8 down.
Experiment [9] is described as follows: binders of probe aFST on microarray, primary screen, stem cell growth factor project, biochemical, small-molecule microarray, fluorescence 635/667 (AID 1086).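 Also: score merges 667 nm fluorescence with signal-to-noise of each printed compound spot.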 The settings on record: higher = more signal.
Experiment [10] is described as follows: binders of probe aHhip on microarray, primary screen, stem cell growth factor project, biochemical, small-molecule microarray, fluorescence 635/667 (AID 1087).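 Also: score merges spot fluorescence at 667nm with spot signal to noise ratio.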 The settings on record: higher = more signal.

Structures are written as SMILES. Activity calls are given as the source filed them.

Sequence of Neurogenic locus notch homolog protein 2 (Homo sapiens) (Q04721 whole entry, looked up, canonical isoform): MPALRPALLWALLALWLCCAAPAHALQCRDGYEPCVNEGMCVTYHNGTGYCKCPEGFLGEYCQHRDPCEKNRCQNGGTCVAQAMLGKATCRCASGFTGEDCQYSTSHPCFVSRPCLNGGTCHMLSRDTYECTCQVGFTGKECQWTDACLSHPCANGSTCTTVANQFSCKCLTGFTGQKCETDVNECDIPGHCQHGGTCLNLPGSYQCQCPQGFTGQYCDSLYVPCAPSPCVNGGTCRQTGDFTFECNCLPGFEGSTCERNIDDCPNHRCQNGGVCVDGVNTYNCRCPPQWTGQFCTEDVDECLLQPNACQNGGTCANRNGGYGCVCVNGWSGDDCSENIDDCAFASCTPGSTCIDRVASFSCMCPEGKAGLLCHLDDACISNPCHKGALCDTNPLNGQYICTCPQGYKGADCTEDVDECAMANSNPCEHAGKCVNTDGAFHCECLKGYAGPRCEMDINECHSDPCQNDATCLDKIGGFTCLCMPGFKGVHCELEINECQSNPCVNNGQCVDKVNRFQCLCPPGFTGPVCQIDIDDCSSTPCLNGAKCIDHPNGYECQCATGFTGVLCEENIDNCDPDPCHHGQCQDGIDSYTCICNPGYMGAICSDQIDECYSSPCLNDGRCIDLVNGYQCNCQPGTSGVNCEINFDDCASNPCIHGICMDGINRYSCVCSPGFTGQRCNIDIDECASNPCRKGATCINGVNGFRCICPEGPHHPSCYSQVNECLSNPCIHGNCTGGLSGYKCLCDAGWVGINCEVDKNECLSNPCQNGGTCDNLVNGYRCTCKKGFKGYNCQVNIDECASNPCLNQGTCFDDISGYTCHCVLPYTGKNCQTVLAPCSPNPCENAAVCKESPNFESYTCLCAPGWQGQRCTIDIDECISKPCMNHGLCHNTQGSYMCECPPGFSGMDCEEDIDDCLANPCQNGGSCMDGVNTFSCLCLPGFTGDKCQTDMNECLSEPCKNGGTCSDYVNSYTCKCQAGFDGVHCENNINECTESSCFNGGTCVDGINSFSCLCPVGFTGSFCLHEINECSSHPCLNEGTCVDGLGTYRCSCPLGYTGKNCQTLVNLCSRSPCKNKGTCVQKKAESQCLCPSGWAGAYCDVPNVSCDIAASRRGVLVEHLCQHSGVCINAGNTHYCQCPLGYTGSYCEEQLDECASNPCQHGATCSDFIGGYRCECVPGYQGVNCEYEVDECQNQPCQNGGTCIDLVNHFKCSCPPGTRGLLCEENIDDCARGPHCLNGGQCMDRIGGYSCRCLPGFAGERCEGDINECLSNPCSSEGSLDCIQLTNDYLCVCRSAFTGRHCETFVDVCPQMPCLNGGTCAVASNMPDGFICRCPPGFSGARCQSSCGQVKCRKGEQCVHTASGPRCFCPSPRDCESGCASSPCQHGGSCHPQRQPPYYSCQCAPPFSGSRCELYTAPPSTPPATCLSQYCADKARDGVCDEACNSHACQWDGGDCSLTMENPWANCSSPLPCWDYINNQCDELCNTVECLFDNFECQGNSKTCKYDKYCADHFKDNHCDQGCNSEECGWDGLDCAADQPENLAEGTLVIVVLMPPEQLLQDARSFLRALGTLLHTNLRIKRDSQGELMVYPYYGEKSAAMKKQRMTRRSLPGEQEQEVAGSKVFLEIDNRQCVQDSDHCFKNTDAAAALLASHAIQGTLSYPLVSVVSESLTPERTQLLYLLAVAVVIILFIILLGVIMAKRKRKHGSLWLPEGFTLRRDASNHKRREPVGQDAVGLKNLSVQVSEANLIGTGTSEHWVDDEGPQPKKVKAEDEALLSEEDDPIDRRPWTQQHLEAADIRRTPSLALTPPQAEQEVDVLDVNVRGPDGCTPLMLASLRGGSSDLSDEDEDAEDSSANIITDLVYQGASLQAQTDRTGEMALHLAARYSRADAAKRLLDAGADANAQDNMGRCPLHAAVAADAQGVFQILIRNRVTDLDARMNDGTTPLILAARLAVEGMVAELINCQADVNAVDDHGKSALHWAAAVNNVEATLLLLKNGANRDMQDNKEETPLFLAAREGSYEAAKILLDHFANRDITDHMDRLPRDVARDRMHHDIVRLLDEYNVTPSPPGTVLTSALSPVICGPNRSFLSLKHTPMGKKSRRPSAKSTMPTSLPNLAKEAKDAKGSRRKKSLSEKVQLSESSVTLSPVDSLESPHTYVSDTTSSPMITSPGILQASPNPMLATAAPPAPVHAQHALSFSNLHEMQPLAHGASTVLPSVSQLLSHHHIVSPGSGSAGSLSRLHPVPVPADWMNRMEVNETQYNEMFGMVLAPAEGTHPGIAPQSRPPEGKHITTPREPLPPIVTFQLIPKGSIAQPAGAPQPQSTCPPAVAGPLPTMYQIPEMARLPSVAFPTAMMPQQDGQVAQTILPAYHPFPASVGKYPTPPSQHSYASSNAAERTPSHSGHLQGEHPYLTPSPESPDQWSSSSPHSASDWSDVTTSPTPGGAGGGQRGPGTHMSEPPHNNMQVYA
Sequence of Pro-neuregulin-1, membrane-bound isoform (Homo sapiens) (Q02297 whole entry, looked up, the tested form may be a part, canonical isoform): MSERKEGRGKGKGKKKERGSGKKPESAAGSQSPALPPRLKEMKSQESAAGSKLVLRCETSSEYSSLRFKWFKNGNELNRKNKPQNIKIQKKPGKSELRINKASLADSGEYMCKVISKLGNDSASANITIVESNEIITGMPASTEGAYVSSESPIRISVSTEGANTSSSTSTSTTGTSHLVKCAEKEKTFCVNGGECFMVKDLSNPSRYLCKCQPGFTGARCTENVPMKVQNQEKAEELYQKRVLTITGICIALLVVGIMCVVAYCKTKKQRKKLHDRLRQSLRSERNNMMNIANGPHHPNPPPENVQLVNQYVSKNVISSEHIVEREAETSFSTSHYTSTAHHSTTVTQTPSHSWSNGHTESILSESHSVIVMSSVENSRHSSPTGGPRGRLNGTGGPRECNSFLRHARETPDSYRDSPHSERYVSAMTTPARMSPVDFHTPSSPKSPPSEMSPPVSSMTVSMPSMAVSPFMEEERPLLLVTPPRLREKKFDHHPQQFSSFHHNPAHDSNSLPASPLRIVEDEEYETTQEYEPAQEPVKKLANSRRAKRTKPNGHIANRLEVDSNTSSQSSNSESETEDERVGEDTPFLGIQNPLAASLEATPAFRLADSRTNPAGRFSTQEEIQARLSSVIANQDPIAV

Regarding `CC(C)CNC(=O)[C@@H]1c2ccccc2C(=O)N(C(C)C)[C@H]1c1ccc(CO)cc1`, the composite z-score in experiment [1] was 0.172; in experiment [2] it was -0.0466; in experiment [3] it was -0.138; in experiment [4], -0.466; in [5], -0.811; in [6] it was -0.566. The composite z-score in experiment [7] was 1.41; in experiment [9], -0.117; in experiment [10] it was -0.261. For the same compound, in experiment [8], the z-score was -0.981 (inactive).

On to `CCN(CC)c1ccc(N2CC=CC34O[C@@H]5C=CCOC(=O)[C@@H]5[C@H]3C(=O)N(CCO)[C@@H]4C2=O)cc1` (stereo not given in full), for which the composite z-score in experiment [1] is 0.73; in [2] it was -0.0324; in [3] it was -0.144; in [4], -1.03; in [5], -1.51; in experiment [6], -0.0687. The composite z-score in [7] is 0.504; in experiment [9], -0.568; in experiment [10], -0.353. Further, the z-score in [8] was 0.737 (inactive).

Regarding `CC(C)C[C@@H]1NC(=O)C([C@@H](C)OCc2ccccc2)NC(=O)[C@@]23C(=O)N[C@@H](Cc4ccccc4)C2[C@H](C)[C@@]2(C)O[C@H]2C3/C=C/CC/C=C/CNC1=O` (stereo not given in full), the composite z-score was -0.38 in experiment [1]; 0.924 in [2]; -0.0841 in experiment [3]; 0.379 in experiment [4]; 0.319 in experiment [5]; 1.11 in [6]. Moreover, the composite z-score in [7] is 0.979; in experiment [9], 0.0793; in experiment [10] it was -0.353. In experiment [8], the z-score was 1.49 (inactive).

For `C#CCN=C(N)N`, the composite z-score in experiment [1] is -0.504; in experiment [2], 0.147; in [3], -0.127; in [4] it was 0.209; in [5], 0.389; in [6] it was 0.748. The composite z-score in [7] was 1.01; in [9], 0.224; in experiment [10], -0.226. Also, in experiment [8], the z-score is 0.007 (inactive).

In the case of `C=CCC(OC(C)=O)[C@@H]1[C@@H](N(Cc2cc3ccccc3o2)C(=O)c2cccc3ccccc23)c2cc(OCCCO)ccc2N1C(=O)c1ccc2ccccc2c1` (stereo not given in full), the composite z-score in [1] was -0.16; in experiment [2] it was -0.267; in [3], -0.0993; in experiment [4], 0.277; in [5] it was -0.0361; in [6], -0.223. Moreover, the composite z-score in experiment [7] is 0.272; in [9], 0.296; in [10], -0.128. The z-score in experiment [8] is -4.21 (inactive).

For `NC(=O)NCC#Cc1ccc2c(c1)[C@]1(C(=O)N2)[C@H](C(=O)N2CCCCCCC2)[C@H]2C(=O)O[C@H](c3ccccc3)[C@H](c3ccccc3)N2[C@@H]1c1ccc(O)cc1`, the composite z-score in experiment [1] is 3.57; in [2], 0.346; in experiment [3] it was 0.688; in experiment [4], 0.8; in experiment [5], 0.879; in experiment [6] it was 0.94. In addition, the results for the composite z-score in [7], in experiment [9] and in experiment [10] were 0.947, 2.99 and 2.75, respectively. Further, the z-score in experiment [8] is 0.805 (inactive).

With `COCC1=C([C@H](O)CCc2ccccc2)[C@H](CO)n2c(=O)n(-c3ccccc3)c(=O)n2C1`, the composite z-score in experiment [1] is -0.13; in experiment [2], -0.235; in experiment [3], -0.112; in [4] it was 0.204; in [5] it was -0.423; in experiment [6], -0.675. Besides, the results for the composite z-score in experiment [7], in experiment [9] and in experiment [10] were -0.416, -0.371 and -0.156, respectively. The z-score in experiment [8] was -3.19 (inactive).

As to `C/C=C/CN(C(=O)C#Cc1ccccc1)[C@H](CO[Si](C)(C)C(C)(C)C)c1ccccc1`, the composite z-score in [1] is 0.15; in experiment [2], 0.183; in experiment [3], -0.237; in [4] it was -0.77; in [5], -1.58; in experiment [6] it was -0.339. In addition, the composite z-score is -0.164 in [7], -0.967 in experiment [9] and -0.435 in experiment [10]. In addition, the z-score in experiment [8] was -3.24 (inactive).

In the case of `CCC[C@@H]1C=C(C(=O)OCC)[C@H](c2ccccc2)N1S(=O)(=O)c1ccc(C)cc1`, the composite z-score amounted to 0.483 in experiment [1]; 0.379 in experiment [2]; 0.137 in [3]; 0.88 in [4]; 1.66 in [5]; 1.09 in experiment [6]. Further, the composite z-score in [7] was 1.06; in experiment [9] it was 1.2; in experiment [10] it was -0.105. Further, the z-score in experiment [8] was -1.56 (inactive).

With `COc1ccc(CCNC(=O)[C@@]2(Sc3ccc(C)cc3)CC(=O)N(Cc3cc(C(F)(F)F)cc(C(F)(F)F)c3)[C@@H]2c2ccc(CO)cc2)cc1`, the composite z-score in experiment [1] is 0.575; in experiment [2], -0.748; in [3], -0.188; in [4], -0.498; in [5], -1.79; in experiment [6] it was -0.854. The composite z-score was -0.637 in experiment [7], -0.498 in experiment [9] and 0.132 in experiment [10]. Further, the z-score in experiment [8] is 0.522 (inactive).

Take `C[C@@H](OCc1ccccc1)C1NC(=O)[C@@]23C(=O)N[C@@H](Cc4ccccc4)C2[C@H](C)[C@@]2(C)O[C@H]2C3/C=C/C/C=C\CNC(=O)[C@H](Cc2ccccc2)NC1=O` (stereo not given in full): the composite z-score is -0.497 in experiment [1]; -0.0147 in experiment [2]; -0.199 in experiment [3]; 0.709 in experiment [4]; -0.284 in [5]; -0.239 in experiment [6]. The composite z-score in experiment [7] is 0.438; in experiment [9], -0.128; in experiment [10], 0.103. Moreover, the z-score in experiment [8] is 3.33 (inactive).

For the compound `Cc1ccc(S[C@]2(C(=O)NCCCN(C)C)CC(=O)N(Cc3ccccc3Cl)[C@@H]2c2ccc(CO)cc2I)cc1`, the composite z-score was 1.23 in experiment [1]; -0.42 in experiment [2]; -0.0996 in experiment [3]; -0.855 in experiment [4]; -1.17 in [5]; 1.07 in experiment [6]. The composite z-score is 0.801 in [7], 0.141 in experiment [9] and -0.0346 in experiment [10]. Further, the z-score in experiment [8] was -1.4 (inactive).

For `O=C(NCC(F)(F)F)[C@@H]1c2ccccc2C(=O)N(CC23CC4CC(CC(C4)C2)C3)[C@H]1c1ccc(CO)cc1`, the composite z-score in experiment [1] was -0.473; in experiment [2], 0.371; in [3], -0.0549; in experiment [4], 0.353; in [5], 0.958; in [6], 0.553. The results for the composite z-score in experiment [7], in experiment [9] and in [10] were 1.21, 0.195 and -0.0776, respectively. Further, in [8], the z-score was -3.95 (inactive).

In the case of `CC(C)C[C@@H]1NC(=O)[C@@]23C(=O)N[C@@H](Cc4ccccc4)C2[C@H](C)[C@@]2(C)O[C@H]2C3/C=C/C/C=C\CNC(=O)[C@@H](CC(C)C)NC1=O` (stereo not given in full), the composite z-score was -0.47 in experiment [1]; -0.0387 in [2]; -0.0878 in [3]; 0.159 in experiment [4]; 0.416 in experiment [5]; 0.345 in experiment [6]. The composite z-score in [7] was 0.97; in experiment [9], 0.355; in experiment [10] it was -0.206. The z-score in experiment [8] is 2.49 (inactive).

For the compound `CC(=O)NCCCC[C@@H]1NC(=O)[C@@H]2C[C@H](C(=O)NCCCCCC[N+](C)(C)C)[C@H](c3ccc(O)cc3)N2C1=O`, the composite z-score in experiment [1] was 0.101; in [2] it was 0.437; in experiment [3] it was -0.224; in [4], 0.204; in experiment [5], 0.472; in [6], 0.148. The composite z-score is 1.23 in [7], -0.0677 in [9] and 0.0881 in experiment [10]. In [8], the z-score is 3.02 (inactive).

As to `N#Cc1ccc(C(O)C2C=CC3C(=O)N(c4ccccc4)C(=O)C3N2Nc2ccc([N+](=O)[O-])cc2)cc1` (stereo not given), the composite z-score in [1] is 0.561; in experiment [2], 0.31; in experiment [3], 0.139; in experiment [4], 0.863; in [5] it was 1.58; in [6], 1.77. In addition, the composite z-score in experiment [7] was 1.28; in experiment [9] it was 1.02; in experiment [10], -0.175. In addition, in experiment [8], the z-score is 0.498 (inactive).
